# Screening results from PubChem BioAssay.
# Only some compounds are listed: those with a hit (about 12% of all), similar ones and a draw of the others.
# Sm TGR block – S. mansoni TGR enzyme inhibition; hit rate 3% among 360,000; Q962Y6; Potency, µM (highest dose often 114 µM), inactives show at the top dose activity change, negative = inhibition, hits mostly inhibitors; purified TGR, DTNB reduction, TNB absorbance 405 nm; active = well fitted inhibition curve with a large enough effect; inconclusive = small, poorly fitted or top-dose-only effect; inactive = no such curve, though single readings can be large or run the other way; also: potency is read from the fitted curve at half-maximal effect; % is scaled to controls: 0 for no effect and ±100 for the full control effect; nearly all actives have a fitted effect of over 60% in size
#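 First, TGR (20 nM dispensed) and NADPH were mixed with compound. Second, a 15 min room-temperature incubation followed. Third, further NADPH and then DTNB were added to start the reaction. Finally, TNB absorbance was monitored kinetically.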
# FMDV antiviral – foot and mouth disease virus antiviral activity. AID 1159524. hit rate 1.2% among 410,000. FMDV antiviral cell-based qHTS. Potency, µM (series often up to 57.9 µM), without a hit: at the top dose activity change, negative = inhibition, most hits filed as inhibitors; calls by dose curve; tested in HEK293T cells; also: read-out not given here; potency is read from the fitted curve at half-maximal effect; % is scaled to controls: 0 for no effect and ±100 for the full control effect; nearly all actives have a fitted effect of over 45% in size
# Shiga toxin inh – Shiga toxin inhibition; inhibition, % at 38.7 µM; AID 2315; Vero cells, Shiga toxin protein synthesis inhibition reporter; hit rate 9.2% among 290,000; in the data active = inhibition mostly above about 28%, no sharp cut-off; inactive = mostly below about 43%; also: 0% is about no effect
# CHX counter – counter-screen for Shiga toxin inhibitors: cycloheximide protein synthesis inhibition; cell reporter, cycloheximide protein synthesis inhibition counterscreen; max response, %; hit rate 12% among 300,000; in the data active = max response mostly above about 13%, no sharp cut-off; inactive = mostly below about 14%; also: read at 38.3 µM for the half of the compounds with a filed dose; 0% is about no effect
# An asterisk follows results filed as active; ? = inconclusive; / = no result shown; + = active, no number; [ ] = another dose, or the depositor's remark.
SMILES,Sm TGR block,FMDV antiviral,Shiga toxin inh,CHX counter
CCc1ccccc1NC(=O)CN1C(=O)COc2ccc(S(=O)(=O)N3CCCCCC3)cc21,8%,-9%,/,/
Brc1ccc(-c2ccc(CNCc3ccccn3)o2)cc1,40µM*,0%,55,26*
O=C(/C=C/c1ccccc1Cl)NCCc1ccccc1,11%,56%,77*,50*
CC(C)COC(=O)NCC12C=CC(O1)C1C(=O)N(c3ccc(Cl)cc3)C(=O)C12 (stereo not given),1.6µM*,0%,12,1
CCc1ccc(C(=O)CSc2nc(-c3ccccc3)nc3c2CCCC3)cc1,1%,-13%,/,/
Nc1ccc(C(=O)N/N=C/c2cn(Cc3ccccc3F)c3ccccc23)cc1,1%,6%,33*,19*
CCN(C(=O)CN1C(=O)c2ccccc2Sc2ccc(C(=O)OC)cc21)c1cccc(C)c1,8%,0%,/,/
CN(c1ccc(F)cc1)S(=O)(=O)c1ccc(Cl)c(C(=O)Nc2ccncc2)c1,-6%,20µM*,/,/
Fc1c(F)c(F)c(CSc2nc3ccccc3[nH]2)c(F)c1F,-8%,31%,71*,25*
COc1ccccc1NC(=S)NNC(=O)c1nn(C)c(C)c1Br,0%,58%,109*,52*
NC(=O)c1c(NC(=O)c2c(F)cccc2F)sc2c1CCN(Cc1ccccc1)C2,0%,-18%,19*,8.3*
Nc1c(-c2ccccc2)cnn1-c1cccc(Cl)c1,24%,38%,82*,51*
O=C(Nc1sc2c(c1C(=O)Nc1ccccc1Cl)CCCC2)c1ccccc1F,-1%,27%,/,/
C=C(C)CSCc1nc2ccccc2[nH]1,2%,10%,54,37*
O=C(Cn1c(=O)n2nc(-c3cccc(F)c3)nc2c2ccccc21)N1CCN(c2ccccc2F)CC1,-2%,-25%,/,/
N#Cc1ccc(NC(=O)C2=COCCO2)cc1,89µM*,48%,/,/
CC(=C/c1ccccc1)/C=N/NC(=O)c1ccc2nc[nH]c2c1,-7%,29%,51*,17*
c1ccc(Nc2ccc3c4c(cccc24)CC3)cc1,-1%,-7%,2,3
O=C(NCc1ccco1)c1cc(-c2ccco2)on1,-19%,48%,74*,31*
CC(=O)c1ccc(NC(=S)NNC(=O)NC2CCCCC2)cc1,3%,137%,59,21*
COc1cccc2sc(N)nc12,-9%,-5%,/,/
CCN(CC)C(=O)C1CCN(C(=O)c2cnn(-c3ccccc3)c2-n2cccc2)CC1,?,-10%,/,/
NNC(=O)c1cc(O)c(O)c(O)c1,0%,-16%,13,-3
C/C(=N\NS(=O)(=O)c1ccccc1)c1ccc2c(c1)OCO2,4%,47%,16,12*
COc1ccc(N=c2sc3ccccc3n2C)cc1,4%,/,50,41*
SMILES,Sm TGR block,FMDV antiviral,Shiga toxin inh,CHX counter
CCC(C(=O)NCc1ccccc1Cl)n1c(=O)c2cccn2c2ccccc21 (stereo not given),-11%,23%,/,/
CC1(C)CC2CC(C)(CN2S(=O)(=O)c2cccc(C(=O)OCC(N)=O)c2)C1 (stereo not given),40µM*,14%,/,/
O=C(Nc1ccccc1Oc1ccccc1)c1ccc(Br)o1,-8%,-10%,-13,-1
Fc1ccccc1CNCCc1ccc2c(c1)OCO2,10µM*,17%,23,3
C=CCn1c(=O)n([C@@H]2O[C@H](CO)[C@@H](O)[C@H]2O)c2nc(N)[nH]c(=O)c21,/,-5%,/,/
CC(C)Oc1ccc(CNC(=O)C2CCN(C(=O)N3CCOc4ccc(Cl)cc43)CC2)cc1,-9%,-27%,/,/
CNc1nc(-c2ccc3c(c2)CCN3C(=O)c2ccccc2C)cs1,/,8%,64*,34*
CCOC(=O)N1CCN(C(=O)c2ccc3c(c2)N(C)C(=O)/C(=C\c2ccc(OCC)c(OC)c2)S3)CC1,-2%,35µM*,10,13
O=C(O)/C=C/C(=O)Nc1ccc2nccnc2c1,-35%,45%,46,23*
COc1ccc(/C=C2\N=C(c3ccccc3Cl)NC2=O)cc1,13%,53%,48,34*
CS(=O)(=O)N1CCN(C(=O)C(Sc2ccccc2)c2ccccc2)CC1 (stereo not given),-15%,-18%,-17,-2
COc1ccccc1Nc1nc(C)c(C(=O)Nc2ccccc2)s1,-10%,3%,56,17
Cc1cccc(-n2ncc3c(Nc4ccc(C)c(Cl)c4)ncnc32)c1,-8%,4%,/,/
COc1ccc(OC)c(C(=O)CN2CCN(S(=O)(=O)c3ccc(Br)cc3)CC2)c1,-35%,-33%,12,0
Cc1cc(=O)n(CC(=O)Nc2ccc([N+](=O)[O-])cc2)c(-n2nc(C)cc2C)n1,1%,-14%,/,/
CC(C)(C)OC(=O)N1Cc2cc3ccccc3nc2C1,/,27%,/,/
CC(C)(C)C(=O)CSc1nc2ncc(Br)cc2[nH]1,-1%,-13%,4,36*
O=C(c1ccccc1C(=O)N1CCN(c2ccc(F)cc2)CC1)N1CCN(c2ccc(F)cc2)CC1,-9%,22µM*,2,-3
Cc1cccc(-c2nc(N3CCN(c4ccc(F)cc4)CC3)c3ccccc3n2)c1,4%,0%,/,/
CCOC(=O)C1=C(CN2CCN(c3ccc(Cl)cc3)CC2)NC(=O)NC1c1ccc(OC)cc1 (stereo not given),-34%,?,/,/
C/C=C/C(=O)OCC(=O)Nc1ccc(SC(F)F)cc1,-8%,9%,36,26*
COC(=O)/N=C(/Cc1ccc(OC)cc1)c1ccc(OC)cc1,3%,11%,56*,18*
COc1ccc(Cn2nnnc2C(c2ccncc2)N2CCOCC2)cc1 (stereo not given),25µM*,-6%,-13,-1
CC(=O)N1CCN(c2ccc(NC(=O)c3ccc4ccccc4c3)cc2)CC1,-9%,30%,7,26*
C=CCn1c(NCCc2ccccc2)nc2c1c(=O)n(C)c(=O)n2C,-2%,25µM*,13,8
SMILES,Sm TGR block,FMDV antiviral,Shiga toxin inh,CHX counter
Cc1cc(CNC(=O)c2cc(Br)ccc2Cl)nn1C,2%,-26%,-9,-2
Cc1ccc(-n2ncc(N(C)C)c(Cl)c2=O)cc1,-31%,-38%,55*,29*
CCSc1nc(N)c2c3c(sc2n1)CCC3,-6%,22%,61*,21*
COc1ccc(C)cc1NC(=O)c1ccc2c(c1)nnn2C1CCCC1,-3%,-21%,/,/
Cc1ccc(CNC(=O)CCCN2C(=O)CCn3nc(-c4cn(C)c5ccccc45)cc32)cc1,-5%,-11%,/,/
COc1ccc(CNC(=O)CSc2ncc3c(n2)-c2cc(Cl)ccc2N(C)S3(=O)=O)cc1,6%,-23%,/,/
O=[N+]([O-])c1ccc(/C=C/c2ccc3cccc(O)c3n2)cc1,-14%,58%,98*,60*
C#CCn1c(/C=C/c2ccc(Cl)cc2)nc2ccccc21,-2%,-21%,/,/
COc1ccc(Br)cc1CNC(=O)CCSCc1ccc(Cl)cc1,8%,-8%,/,/
COc1ccc(-c2cn3c(n2)sc2cc(C(=O)NC4CCCc5ccccc54)ccc23)cc1 (stereo not given),8%,42%,/,/
